The text below walks through data of PubChem BioAssay (NCATS).

The structures appear in SMILES notation. Inconclusive results are not listed. Where a call stands in place of a potency, no number is given. Calls of active or inactive are those of the source. Calls follow the shape of the dose curve; as a rule, active = well fitted inhibition curve with a large enough effect; inconclusive = small, poorly fitted or top-dose-only effect; inactive = no such curve, though single readings can be large or run the other way.
Potency is read from the fitted curve at half-maximal effect.

This assay has as its system Zika virus NS2B-NS3 protease (unlinked). The assay is described as follows: Optimization of GU AMC qHTS for Zika virus inhibitors: Unlinked NS2B-NS3 protease assay (AID 1347151). Also: nearly all actives have a fitted effect of over 80% in size. The note with it: recombinant ZIKV NS2B-NS3 protease, fluorogenic AMC substrate; series mostly up to 52.5 µM. The procedure, abridged: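 Fluorescence gain (340/450 nm) over 15 min at room temperature, ~20% conversion, gave percent inhibition fitted to a 4-parameter Hill equation; enzyme was unlinked NS2B-NS3 (25 nM final), pH 8.0 Tris buffer.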
In general terms: In qHTS, concentration-response curves come from the screen itself.
As to `C[C@]12N[C@H](Cc3ccccc31)c1ccccc12`, the Potency entry was “inactive”.

For `NC(=NCCC[C@H](N)C(=O)O)N[N+](=O)[O-]`, the Potency entry was “inactive”.

As for `COc1ccc2c(c[n+](C)c3c4cc5c(cc4ccc23)OCO5)c1OC`, the Potency is 29.9 µM (active).

In the case of `O=C(O)[C@@H]1CCN1`, the Potency entry was “inactive”.

Take `C=CCN1CC[C@]23CCCCC2[C@H]1Cc1ccc(O)cc13` (some centres undefined): the Potency result is “inactive”.

For the compound `CCCCc1ccc(C(=O)O)nc1`, the Potency entry is “inactive”.

As for `NC(N)=NOCCC(N)C(=O)O` (centres undefined), the Potency result is “inactive”.

On to `CN[C@@H]1C[C@@H](c2ccc(Cl)c(Cl)c2)c2ccccc21`, for which the Potency entry is “inactive”.

For `Cc1nccc2c1[nH]c1ccccc12`, the Potency was 26.7 µM (active).

On to `C[C@@H](N)Cc1cnc[nH]1`, for which the Potency result was “inactive”.

Consider `CCCN1CCC[C@H](c2cccc(O)c2)C1`, for which the Potency entry was “inactive”.

Regarding `C[N+](C)(C)CC(=O)O`, the Potency entry is “inactive”.

Take `Oc1ccc2c3c1O[C@H]1c4[nH]c5c(c4C[C@@]4(O)[C@@H](C2)N(CC2CC2)CC[C@]314)C[C@@]1(O)[C@H]2Cc3ccc(O)c4c3[C@@]1(CCN2CC1CC1)[C@H]5O4`: the Potency entry is “inactive”.

For the compound `NC(=O)CN1CC(O)CC1=O` (centres undefined), the Potency result was “inactive”.

Regarding `C[C@@H]1O[C@H](C[N+](C)(C)C)C[C@H]1O`, the Potency result is “inactive”.

With `c1ccc2sc(C3(N4CCCCC4)CCCCC3)cc2c1`, the Potency result is “inactive”.

In the case of `CNCCc1c[nH]c2ccc(O)cc12`, the Potency entry is “inactive”.

In the case of `CC(C)Oc1cccnc1N(C)C1CCN(Cc2ccccc2)CC1`, the Potency was 29.9 µM (active).

In the case of `C[C@]12CCC3C(CC[C@H]4C[C@H](O)CC[C@]34C)C1CC[C@@H]2C(=O)CO` (some centres undefined), the Potency result is “inactive”.

For the compound `c1ccc(C2(c3ccccc3)CC2C2=NCCN2)cc1` (centres undefined), the Potency entry was “inactive”.

For the compound `CC(=O)[C@H]1CCC2C3CC[C@H]4C[C@H](O)CC[C@]4(C)C3CC[C@@]21C` (some centres undefined), the Potency entry is “inactive”.

Turning to `O=C(Cc1ccc(Cl)c(Cl)c1)N1CCCCC1CN1CCCC1` (centres undefined), the Potency result is “inactive”.

For `CC(C)NC(C)Cc1ccc(I)cc1` (centres undefined), the Potency result is “inactive”.

Consider `O=C1CCCN1CC#CCN1CCCC1`, for which the Potency result was “inactive”.

`NC1CC1c1ccccc1` (centres undefined): the Potency entry is “inactive”.

Regarding `NCc1cc(=O)[nH]o1`, the Potency entry is “inactive”.

Turning to `C[N+]1(C)C2CCC1CC(OC(=O)C(CO)c1ccccc1)C2` (centres undefined), the Potency result was “inactive”.

As to `COc1cc(C(O)CN)ccc1O` (centres undefined), the Potency result was “inactive”.

For the compound `NC1CCc2cc(O)c(O)cc2C1` (centres undefined), the Potency entry is “inactive”.

As to `O=C(O)CC[N+](=O)[O-]`, the Potency result is “inactive”.

Consider `Cn1cnc(CCN)c1`, for which the Potency result was “inactive”.

Turning to `CS(=N)(=O)CC[C@H](N)C(=O)O` (some centres undefined), the Potency entry is “inactive”.

With `CN1C2CCC1CC(OC(=O)c1cc(Cl)cc(Cl)c1)C2` (centres undefined), the Potency entry was “inactive”.

With `CNCCc1ccc(O)c(O)c1`, the Potency entry is “inactive”.
